{"source": "PubChem BioAssay (NCATS)", "key": {"[1]": {"test": "Validation screen for small molecules that induce DNA re-replication in SW480 colon adenocarcinoma cells (AID 504364)", "outline": "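Image-based DNA content read-out: Hoechst stain 40 min, total nuclear fluorescence intensity (ex 405 nm, em 500-530 nm) after 48 h compound exposure of 250 SW480 cells/well at 37 C, 5% CO2, versus DMSO vehicle.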"}, "[2]": {"test": "S16 Schwann cell viability assay (CellTiter-Glo assay) (AID 624031);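 also: native untransfected S16 rat Schwann cells; nearly all actives have a fitted effect of over 70% in size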", "outline": "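Counter-screen for cytotoxicity: parental S16 rat Schwann cells lacking the PMP22 reporters, treated 24 h with compound, viability from cellular ATP by CellTiter-Glo luminescence, normalized to DMSO (0%) and no-cell wells.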"}, "[3]": {"test": "S16 Schwann cell PMP22 intronic element firefly luciferase assay (AID 624032); also: nearly all actives have a fitted effect of over 30% in size", "outline": "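Luciferase reporter of PMP22 intronic-element expression in stably transfected S16 rat Schwann cells, read by ONE-Glo luminescence after 24 h compound exposure at 37 C. Activity scaled between DMSO (0%) and positive-control PTC124; concentration-effect curves quality-classified.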"}, "7G8": {"tested_on": "7G8", "test": "qHTS profiling for inhibitors of Plasmodium falciparum proliferation (AID 504749); also: nearly all actives have a fitted effect of over 60% in size; also: potency is read from the fitted curve at half-maximal effect", "settings": "P. falciparum in erythrocytes, SYBR Green DNA, 72 h; series mostly up to 12.8 µM", "outline": "(§1)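 SYBR Green fluorescence of parasite DNA, read after lysis and overnight dark incubation, measured growth over 72 h in erythrocyte culture at 0.3% parasitemia and 2.5% hematocrit. Data normalised to DMSO and 0.29 uM artemisinin, with plate-drift correction.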"}, "AS120": {"tested_on": "AS120", "test": "qHTS profiling for inhibitors of Plasmodium falciparum proliferation (AID 504749)", "settings": "P. falciparum in erythrocytes, SYBR Green DNA, 72 h; series mostly up to 28.7 µM", "outline": "as §1"}, "ATS189": {"tested_on": "ATS189", "test": "qHTS profiling for inhibitors of Plasmodium falciparum proliferation (AID 504749)", "settings": "P. falciparum in erythrocytes, SYBR Green DNA, 72 h; series mostly up to 28.7 µM", "outline": "as §1"}, "CP185": {"tested_on": "CP185", "test": "qHTS profiling for inhibitors of Plasmodium falciparum proliferation (AID 504749)", "settings": "P. falciparum in erythrocytes, SYBR Green DNA, 72 h; series mostly up to 28.7 µM", "outline": "as §1"}, "CP192": {"tested_on": "CP192", "test": "qHTS profiling for inhibitors of Plasmodium falciparum proliferation (AID 504749)", "settings": "P. falciparum in erythrocytes, SYBR Green DNA, 72 h; series mostly up to 28.7 µM", "outline": "as §1"}, "CP194": {"tested_on": "CP194", "test": "qHTS profiling for inhibitors of Plasmodium falciparum proliferation (AID 504749)", "settings": "P. falciparum in erythrocytes, SYBR Green DNA, 72 h; series mostly up to 28.7 µM", "outline": "as §1"}, "CP201": {"tested_on": "CP201", "test": "qHTS profiling for inhibitors of Plasmodium falciparum proliferation (AID 504749)", "settings": "P. falciparum in erythrocytes, SYBR Green DNA, 72 h; series mostly up to 28.7 µM", "outline": "as §1"}, "CP237": {"tested_on": "CP237", "test": "qHTS profiling for inhibitors of Plasmodium falciparum proliferation (AID 504749)", "settings": "P. falciparum in erythrocytes, SYBR Green DNA, 72 h; series mostly up to 28.7 µM", "outline": "as §1"}, "CP286": {"tested_on": "CP286", "test": "qHTS profiling for inhibitors of Plasmodium falciparum proliferation (AID 504749)", "settings": "P. falciparum in erythrocytes, SYBR Green DNA, 72 h; series mostly up to 28.7 µM", "outline": "as §1"}, "CP305": {"tested_on": "CP305", "test": "qHTS profiling for inhibitors of Plasmodium falciparum proliferation (AID 504749)", "settings": "P. falciparum in erythrocytes, SYBR Green DNA, 72 h; series mostly up to 28.7 µM", "outline": "as §1"}, "DIV30": {"tested_on": "DIV30", "test": "qHTS profiling for inhibitors of Plasmodium falciparum proliferation (AID 504749)", "settings": "P. falciparum in erythrocytes, SYBR Green DNA, 72 h; series mostly up to 28.7 µM", "outline": "as §1"}, "GB4": {"tested_on": "GB4", "test": "qHTS profiling for inhibitors of Plasmodium falciparum proliferation (AID 504749)", "settings": "P. falciparum in erythrocytes, SYBR Green DNA, 72 h; series mostly up to 28.7 µM", "outline": "as §1"}, "HB3": {"tested_on": "HB3", "test": "qHTS profiling for inhibitors of Plasmodium falciparum proliferation (AID 504749)", "settings": "P. falciparum in erythrocytes, SYBR Green DNA, 72 h; series mostly up to 28.7 µM", "outline": "as §1"}, "P94_40": {"tested_on": "P94_40", "test": "qHTS profiling for inhibitors of Plasmodium falciparum proliferation (AID 504749)", "settings": "P. falciparum in erythrocytes, SYBR Green DNA, 72 h; series mostly up to 28.7 µM", "outline": "as §1"}, "TAB109": {"tested_on": "TAB109", "test": "qHTS profiling for inhibitors of Plasmodium falciparum proliferation (AID 504749)", "settings": "P. falciparum in erythrocytes, SYBR Green DNA, 72 h; series mostly up to 12.8 µM", "outline": "as §1"}, "TAB113": {"tested_on": "TAB113", "test": "qHTS profiling for inhibitors of Plasmodium falciparum proliferation (AID 504749)", "settings": "P. falciparum in erythrocytes, SYBR Green DNA, 72 h; series mostly up to 28.7 µM", "outline": "as §1"}, "[4]": {"test": "Nrf2 qHTS screen for inhibitors: Validation (AID 493153; active = well fitted inhibition curve with a large enough effect in the main read-out, with a control signal flat, not every such curve was filed as active)", "settings": "viability change: measured here: cytotoxicity max response", "outline": "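Concentration-response on A549 ARE_Fluc reporter cells exposed 18-24 h at 37 C, 5% CO2. Cytotoxicity read first by CellTiter-Fluor fluorescence (Ex 405/Em 525), then Nrf2 inhibition by BugLite luminescence after 15 min.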"}}, "note": "Results filed as inconclusive are left out. A call without a number means that no potency is given here. The source made the active and inactive calls. Unless noted, calls follow the shape of the dose curve; as a rule, active = well fitted curve in the direction sought with a large enough effect; inconclusive = small, poorly fitted or top-dose-only effect, or another doubt; inactive = no such curve, though single readings can be large; an effect the other way counts as inactive or inconclusive."}
{"smiles": "C[C@H]1OC[C@@H](C[N+](C)(C)C)O1", "values": [{"measurement": "outcome", "setting": "[1]", "value": "inactive"}]}
{"smiles": "CCN(CC)C(=O)N[C@@H]1C[C@@H]2c3cccc4[nH]cc(c34)C[C@H]2N(C)C1", "values": [{"measurement": "Potency", "setting": "[2]", "value": "inactive"}, {"measurement": "Potency", "setting": "[3]", "value": "inactive"}, {"measurement": "Potency", "setting": "7G8", "value": "4.47 µM (active)"}]}
{"smiles": "CC(C)(O)C1C2OC(=O)C1[C@]1(O)C[C@H]3O[C@]34C(=O)O[C@H]2[C@]14C", "note": "(stereo partly specified) (tested in a mixture with another compound)", "values": [{"measurement": "Potency", "setting": "[3]", "value": "inactive"}, {"measurement": "Potency", "setting": "7G8", "value": "inactive"}, {"measurement": "Potency", "setting": "AS120", "value": "inactive"}, {"measurement": "Potency", "setting": "ATS189", "value": "inactive"}, {"measurement": "Potency", "setting": "CP185", "value": "inactive"}, {"measurement": "Potency", "setting": "CP192", "value": "inactive"}, {"measurement": "Potency", "setting": "CP194", "value": "inactive"}, {"measurement": "Potency", "setting": "CP201", "value": "inactive"}, {"measurement": "Potency", "setting": "CP237", "value": "inactive"}, {"measurement": "Potency", "setting": "CP286", "value": "inactive"}, {"measurement": "Potency", "setting": "CP305", "value": "inactive"}, {"measurement": "Potency", "setting": "DIV30", "value": "inactive"}, {"measurement": "Potency", "setting": "GB4", "value": "inactive"}, {"measurement": "Potency", "setting": "HB3", "value": "inactive"}, {"measurement": "Potency", "setting": "P94_40", "value": "inactive"}, {"measurement": "Potency", "setting": "TAB109", "value": "inactive"}, {"measurement": "Potency", "setting": "TAB113", "value": "inactive"}]}
{"smiles": "CC12CCC3C(CCC4=C(O)C(=O)CCC43C)C1CCC2=O", "note": "(stereo unspecified)", "values": [{"measurement": "outcome", "setting": "[4]", "value": "inactive"}, {"measurement": "viability change", "setting": "[4]", "value": 0.774, "unit": "%"}]}
{"smiles": "Oc1ccc2c3c1O[C@H]1[C@@H](O)CC[C@@]4(O)C(C2)N(CC2CCC2)CCC314", "note": "(stereo partly specified)", "values": [{"measurement": "Potency", "setting": "[2]", "value": "inactive"}, {"measurement": "Potency", "setting": "AS120", "value": "inactive"}, {"measurement": "Potency", "setting": "ATS189", "value": "inactive"}, {"measurement": "Potency", "setting": "CP185", "value": "inactive"}, {"measurement": "Potency", "setting": "CP192", "value": "inactive"}, {"measurement": "Potency", "setting": "CP194", "value": "inactive"}, {"measurement": "Potency", "setting": "CP201", "value": "inactive"}, {"measurement": "Potency", "setting": "CP237", "value": "inactive"}, {"measurement": "Potency", "setting": "CP286", "value": "inactive"}, {"measurement": "Potency", "setting": "CP305", "value": "inactive"}, {"measurement": "Potency", "setting": "DIV30", "value": "inactive"}, {"measurement": "Potency", "setting": "GB4", "value": "inactive"}, {"measurement": "Potency", "setting": "HB3", "value": "inactive"}, {"measurement": "Potency", "setting": "P94_40", "value": "inactive"}, {"measurement": "Potency", "setting": "TAB109", "value": "inactive"}, {"measurement": "Potency", "setting": "TAB113", "value": "inactive"}]}
{"smiles": "CCCC[N+]1(C)C2CC(OC(=O)C(CO)c3ccccc3)CC1C1OC12", "note": "(stereo unspecified)", "values": [{"measurement": "Potency", "setting": "[2]", "value": "inactive"}, {"measurement": "Potency", "setting": "[3]", "value": "inactive"}, {"measurement": "Potency", "setting": "7G8", "value": "inactive"}, {"measurement": "Potency", "setting": "AS120", "value": "inactive"}, {"measurement": "Potency", "setting": "ATS189", "value": "inactive"}, {"measurement": "Potency", "setting": "CP185", "value": "inactive"}, {"measurement": "Potency", "setting": "CP192", "value": "inactive"}, {"measurement": "Potency", "setting": "CP194", "value": "inactive"}, {"measurement": "Potency", "setting": "CP201", "value": "inactive"}, {"measurement": "Potency", "setting": "CP237", "value": "inactive"}, {"measurement": "Potency", "setting": "CP286", "value": "inactive"}, {"measurement": "Potency", "setting": "CP305", "value": "inactive"}, {"measurement": "Potency", "setting": "DIV30", "value": "inactive"}, {"measurement": "Potency", "setting": "GB4", "value": "inactive"}, {"measurement": "Potency", "setting": "HB3", "value": "inactive"}, {"measurement": "Potency", "setting": "P94_40", "value": "inactive"}, {"measurement": "Potency", "setting": "TAB109", "value": "inactive"}, {"measurement": "Potency", "setting": "TAB113", "value": "inactive"}]}
{"smiles": "C[C@H]1C2Cc3ccc(O)cc3[C@]1(C)CCN2CC1CC1", "values": [{"measurement": "outcome", "setting": "[4]", "value": "inactive"}, {"measurement": "viability change", "setting": "[4]", "value": -0.82, "unit": "%"}, {"measurement": "outcome", "setting": "[1]", "value": "inactive"}]}
{"smiles": "CCC(CO)NC(=O)[C@@H]1C=C2c3cccc4[nH]cc(c34)C[C@H]2N(C)C1", "note": "(stereo partly specified)", "values": [{"measurement": "outcome", "setting": "[1]", "value": "inactive"}]}
